The results in this text go back to PubChem BioAssay (EPA / NIEHS).

Read-out in experiment [1]: xenobiotic metabolism (CYP1A2), CYP1A2 (gene 1544)
Kind of experiment: CLD_CYP1A2_24hr: CellzDirect (CLD) Gene Expression Assay for xenobiotic metabolism (CYP1A2) at 24 hours (AID 2283683). The gist of the method:
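CYP1A2 mRNA induction measured by quantitative nuclease protection (chemiluminescent) in human primary hepatocytes 24 h after multi-concentration chemical dosing with daily fresh solutions. DMSO (0.2%) baseline; positive-direction fitting; morphology-based cytotoxicity noted.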

Read-out in experiment [2]: Cytochrome P450 2C19 (Homo sapiens) (UniProt P33261)
Kind of experiment: CLD_CYP2C19_24hr: CellzDirect (CLD) Gene Expression Assay for xenobiotic metabolism (CYP2C19) at 24 hours (AID 2283687).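 Note: activity means mRNA induction above DMSO vehicle baseline.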 The gist of the method: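 CYP2C19 mRNA was quantified by qNPA chemiluminescence after 24 h of daily dosing of cultured human primary hepatocytes from two donors; vehicle was 0.2% DMSO, and increases over DMSO baseline were fitted.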

Read-out in experiment [3]: Cytochrome P450 2C9 (Homo sapiens) (UniProt P11712)
Kind of experiment: CLD_CYP2C9_24hr: CellzDirect (CLD) Gene Expression Assay for xenobiotic metabolism (CYP2C9) at 24 hours (AID 2283688). The procedure, abridged:
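Induction of CYP2C9 mRNA was quantified by quantitative nuclease protection assay (chemiluminescence), gain of signal versus 0.2% DMSO vehicle, 24 h after dosing. Human primary hepatocytes (two donors) received fresh chemical daily at multiple concentrations; morphology-based cytotoxicity flagged yes/no.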

Read-out in experiment [4]: Cytochrome P450 3A4 (Homo sapiens) (UniProt P08684)
Kind of experiment: CLD_CYP3A4_24hr: CellzDirect (CLD) Gene Expression Assay for xenobiotic metabolism (CYP3A4) at 24 hours (AID 2283689). The procedure, abridged:
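CYP3A4 mRNA induction read by quantitative nuclease protection (chemiluminescence) 24 hr after dosing. Cultured human hepatocytes (two donor preparations) treated daily, vehicle 0.2% DMSO; phase-contrast morphology annotates cytotoxicity.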

Read-out in experiment [5]: alkyl and aryl transferase (GSTA2), GSTA2 (gene 2939)
Kind of experiment: CLD_GSTA2_24hr: CellzDirect (CLD) Gene Expression Assay for alkyl and aryl transferase (GSTA2) at 24 hours (AID 2283693). The gist of the method:
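GSTA2 transcript levels were quantified by quantitative nuclease protection assay in primary human hepatocytes 24 h after daily dosing with fresh solutions at multiple concentrations; 0.2% DMSO vehicle as baseline, cytotoxicity flagged morphologically.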

Read-out in experiment [6]: ABC Transporter (ABCB1), ABCB1 (gene 5243)
Kind of experiment: CLD_ABCB1_48hr: CellzDirect (CLD) Gene Expression Assay for ABC Transporter (ABCB1) at 48 hours (AID 2283695). The procedure, abridged: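 ABCB1 mRNA was measured by quantitative nuclease protection assay (chemiluminescence) 48 h after dosing. Human hepatocyte cultures from two separate donors received fresh dosing solutions daily for two days, with 0.2% DMSO as vehicle. Positive-direction fit against DMSO.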

Read-out in experiment [7]: glucuronosyltransferase (UGT1A1), UGT1A1 (gene 54658)
As to the kind of experiment: CLD_UGT1A1_24hr: CellzDirect (CLD) Gene Expression Assay for glucuronosyltransferase (UGT1A1) at 24 hours (AID 2283696). The gist of the method: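 UGT1A1 transcript induction was measured by quantitative nuclease protection assay (chemiluminescence) in human hepatocyte cultures 24 h after daily fresh dosing, with 0.2% DMSO as vehicle and baseline.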

Read-out in experiment [8]: Cytochrome P450 2B6 (Homo sapiens) (UniProt P20813)
As to the kind of experiment: CLD_CYP2B6_48hr: CellzDirect (CLD) Gene Expression Assay for xenobiotic metabolism (CYP2B6) at 48 hours (AID 2283699).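 Note: actives raise transcript level above DMSO so potency reflects induction.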 The gist of the method: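 CYP2B6 transcript induction, read by quantitative nuclease protection (S1 digestion, chemiluminescent detection) 48 h after dosing, is fitted upward against 0.2% DMSO. Cultured human liver primary cells, two donor preparations, received fresh chemical daily over multiple concentrations.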

Read-out in experiment [9]: xenobiotic metabolism (CYP1A2), CYP1A2 (gene 1544)
As to the kind of experiment: CLD_CYP1A2_48hr: CellzDirect (CLD) Gene Expression Assay for xenobiotic metabolism (CYP1A2) at 48 hours (AID 2283703). The gist of the method: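 Cytotoxicity was flagged yes/no from morphology, while CYP1A2 transcript induction was detected by qNPA chemiluminescence after a 48-hour exposure. Human primary hepatocyte cultures from separate donors received fresh dosing solutions daily over two days, with 0.2% DMSO as vehicle and baseline.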

Read-out in experiment [10]: Broad substrate specificity ATP-binding cassette transporter ABCG2 (Homo sapiens) (UniProt Q9UNQ0)
As to the kind of experiment: CLD_ABCG2_48hr: CellzDirect (CLD) Gene Expression Assay for ABC Transporter (ABCG2) at 48 hours (AID 2283704).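 For AC50: potency for induction of ABCG2 mRNA above the DMSO baseline.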 The procedure, abridged: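 ABCG2 transcript measured at 48 h by quantitative nuclease protection (chemiluminescent) and fitted for increase relative to 0.2% DMSO. Hepatocyte cultures from separate donors got fresh compound daily over two days; morphology annotated cytotoxicity.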

Read-out in experiment [11]: xenobiotic metabolism (CYP1A1), CYP1A1 (gene 1543)
As to the kind of experiment: CLD_CYP1A1_48hr: CellzDirect (CLD) Gene Expression Assay for xenobiotic metabolism (CYP1A1) at 48 hours (AID 2283705). The procedure, abridged: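 CYP1A1 transcript measured by quantitative nuclease protection (chemiluminescent) 48 h after two daily treatments of human hepatocyte cultures, versus 0.2% DMSO. Morphology-based cytotoxicity flags accompany data; two donor preparations used.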

Read-out in experiment [12]: Cytochrome P450 2B6 (Homo sapiens) (UniProt P20813)
Kind of experiment: CLD_CYP2B6_24hr: CellzDirect (CLD) Gene Expression Assay for xenobiotic metabolism (CYP2B6) at 24 hours (AID 2283686). The gist of the method:
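qNPA chemiluminescent measurement of mRNA at 24 hours in human primary hepatocyte cultures from two donor preparations, with daily fresh dosing and 0.2% DMSO vehicle as baseline. Morphology-based cytotoxicity flagged yes/no.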

Read-out in experiment [13]: Glyceraldehyde-3-phosphate dehydrogenase (Homo sapiens) (UniProt P04406)
As to the kind of experiment: CLD_GAPDH_24hr: CellzDirect (CLD) Gene Expression Assay for Baseline Control (Glyceraldehyde 3-phosphate dehydrogenase) at 24 hours (AID 2283692). The procedure, abridged:
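GAPDH baseline-control readout: qNPA chemiluminescent mRNA signal in human primary hepatocytes harvested 24 h after daily dosing, normalised to 0.2% DMSO with positive fitting direction; cytotoxicity annotated by phase-contrast morphology.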

Read-out in experiment [14]: Cytochrome P450 3A4 (Homo sapiens) (UniProt P08684)
As to the kind of experiment: CLD_CYP3A4_48hr: CellzDirect (CLD) Gene Expression Assay for xenobiotic metabolism (CYP3A4) at 48 hours (AID 2283698). The procedure, abridged:
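CYP3A4 induction read by qNPA chemiluminescence after 48 h, with fresh dosing solutions on consecutive days, in cultured human hepatocytes (two donors). Vehicle 0.2% DMSO as baseline; microscopy-based cytotoxicity annotated yes/no alongside data.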

Read-out in experiment [15]: sulfotransferase (SULT2A), SULT2A1 (gene 6822)
As to the kind of experiment: CLD_SULT2A_24hr: CellzDirect (CLD) Gene Expression Assay for sulfotransferase (SULT2A) at 24 hours (AID 2283694). The procedure, abridged:
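mRNA is measured by qNPA: probe hybridisation, S1 nuclease digestion, chemiluminescence, in lysates from human primary hepatocytes harvested 24 h after daily dosing. Vehicle was 0.2% DMSO. Phase-contrast microscopy flagged cytotoxicity (yes/no).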

Read-out in experiment [16]: ABC Transporter (ABCB1), ABCB1 (gene 5243)
As to the kind of experiment: CLD_ABCB1_24hr: CellzDirect (CLD) Gene Expression Assay for ABC Transporter (ABCB1) at 24 hours (AID 2283684). The procedure, abridged: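 ABCB1 mRNA induction versus 0.2% DMSO vehicle was read by qNPA chemiluminescence at 24 h. Cultured human hepatocytes from two donor preparations received daily fresh dosing, and phase-contrast cytotoxicity calls were annotated alongside the data.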

Inconclusive results are not listed. The source made the active and inactive calls. Rule for the calls: active = hit-call score of the fitted dose curve at least 0.9, where 1 is the maximum; inconclusive = response in the unintended direction; inactive = score below 0.9.

Sequence of Glyceraldehyde-3-phosphate dehydrogenase (Homo sapiens) (P04406 whole entry, looked up): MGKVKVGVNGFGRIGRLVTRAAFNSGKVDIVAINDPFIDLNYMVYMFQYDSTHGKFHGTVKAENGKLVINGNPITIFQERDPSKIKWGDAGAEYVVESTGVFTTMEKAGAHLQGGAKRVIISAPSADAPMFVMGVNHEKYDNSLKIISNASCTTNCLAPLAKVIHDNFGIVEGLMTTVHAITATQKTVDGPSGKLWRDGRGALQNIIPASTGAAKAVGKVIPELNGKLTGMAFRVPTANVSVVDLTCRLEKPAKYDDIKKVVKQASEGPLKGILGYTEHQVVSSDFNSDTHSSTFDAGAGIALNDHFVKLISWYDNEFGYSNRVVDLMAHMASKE
Sequence of Cytochrome P450 2C19 (Homo sapiens) (P33261 whole entry, looked up): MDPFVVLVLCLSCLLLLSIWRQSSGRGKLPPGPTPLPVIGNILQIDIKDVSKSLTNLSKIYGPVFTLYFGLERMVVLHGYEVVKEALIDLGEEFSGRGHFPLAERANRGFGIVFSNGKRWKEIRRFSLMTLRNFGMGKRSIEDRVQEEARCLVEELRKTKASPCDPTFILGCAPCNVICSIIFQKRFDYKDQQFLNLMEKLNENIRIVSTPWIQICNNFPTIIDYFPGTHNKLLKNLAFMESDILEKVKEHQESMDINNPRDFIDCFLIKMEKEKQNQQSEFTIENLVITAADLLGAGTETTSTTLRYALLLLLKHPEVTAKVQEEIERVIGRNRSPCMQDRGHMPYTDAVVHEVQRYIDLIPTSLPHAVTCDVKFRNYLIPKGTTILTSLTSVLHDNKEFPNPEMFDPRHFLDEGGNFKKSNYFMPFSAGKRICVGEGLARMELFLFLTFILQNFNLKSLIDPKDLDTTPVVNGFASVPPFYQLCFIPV
Sequence of Cytochrome P450 3A4 (Homo sapiens) (P08684 whole entry, looked up): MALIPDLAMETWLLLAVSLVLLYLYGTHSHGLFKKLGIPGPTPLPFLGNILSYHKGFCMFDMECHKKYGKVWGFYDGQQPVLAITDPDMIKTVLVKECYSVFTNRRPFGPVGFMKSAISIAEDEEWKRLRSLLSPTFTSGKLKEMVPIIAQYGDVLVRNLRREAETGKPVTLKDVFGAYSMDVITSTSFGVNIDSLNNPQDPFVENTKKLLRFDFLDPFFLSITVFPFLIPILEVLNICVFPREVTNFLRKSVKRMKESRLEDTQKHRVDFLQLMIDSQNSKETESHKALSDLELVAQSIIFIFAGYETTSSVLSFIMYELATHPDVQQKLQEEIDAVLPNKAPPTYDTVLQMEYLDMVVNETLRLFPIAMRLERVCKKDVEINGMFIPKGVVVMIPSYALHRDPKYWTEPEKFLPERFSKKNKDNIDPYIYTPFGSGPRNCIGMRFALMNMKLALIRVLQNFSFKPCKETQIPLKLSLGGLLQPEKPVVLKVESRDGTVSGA
Sequence of Broad substrate specificity ATP-binding cassette transporter ABCG2 (Homo sapiens) (Q9UNQ0 whole entry, looked up): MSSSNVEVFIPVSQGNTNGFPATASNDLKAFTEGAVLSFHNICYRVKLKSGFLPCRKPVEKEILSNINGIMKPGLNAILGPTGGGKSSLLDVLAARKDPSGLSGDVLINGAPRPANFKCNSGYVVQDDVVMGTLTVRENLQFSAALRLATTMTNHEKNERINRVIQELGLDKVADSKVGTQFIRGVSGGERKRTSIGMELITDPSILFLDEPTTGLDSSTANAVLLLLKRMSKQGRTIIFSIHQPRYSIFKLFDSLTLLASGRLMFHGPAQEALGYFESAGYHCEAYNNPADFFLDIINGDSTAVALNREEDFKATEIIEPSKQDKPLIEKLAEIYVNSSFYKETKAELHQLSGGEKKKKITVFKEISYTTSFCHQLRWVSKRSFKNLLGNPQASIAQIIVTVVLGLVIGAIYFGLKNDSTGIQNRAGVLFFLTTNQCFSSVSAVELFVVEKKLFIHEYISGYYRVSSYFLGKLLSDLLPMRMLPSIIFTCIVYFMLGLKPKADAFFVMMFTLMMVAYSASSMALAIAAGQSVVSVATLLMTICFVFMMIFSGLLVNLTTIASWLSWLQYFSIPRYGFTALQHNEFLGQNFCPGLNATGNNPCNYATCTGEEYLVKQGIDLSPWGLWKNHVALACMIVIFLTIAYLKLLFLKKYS

Regarding `Cc1c(COC(=O)[C@@H]2[C@H](/C=C(\Cl)C(F)(F)F)C2(C)C)cccc1-c1ccccc1`, the AC50 in experiment [1] is 32.2 µM (active); in experiment [4], 6.84 µM (active); in experiment [7], 20 µM (active); in [8] it was 3.39 µM (active); in [11], 20 µM (active). The result in [2], in experiment [3], in experiment [5], in experiment [6], in experiment [9] and in experiment [10] was inactive.

With `Cc1ccc(N=CN(C)C=Nc2ccc(C)cc2C)c(C)c1`, the result in experiment [1], in experiment [12], in experiment [13] and in experiment [6] was inactive. Also, the AC50 in experiment [9] is 0.673 µM (active); in experiment [10], 17.4 µM (active).

`COC(=O)NC(=S)Nc1ccccc1NC(=S)NC(=O)OC`: the half-maximal activity concentration (AC50) in experiment [1] was 12.2 µM (active); in experiment [12], 7.45 µM (active); in experiment [4], 3.97 µM (active); in experiment [14] it was 3.45 µM (active); in experiment [9] it was 15.7 µM (active). Moreover, the call in [6], in experiment [7] and in experiment [10] was inactive.

Take `O=c1n(Cl)c(=O)n(Cl)c(=O)n1Cl`: the AC50 in experiment [1] was 3.33 µM (active). Besides, the result in experiment [12], in experiment [2], in experiment [4], in experiment [13], in experiment [5] and in experiment [6] was inactive. Besides, the call in [7], in experiment [8], in [9] and in experiment [10] was inactive.

For the molecule `Cc1cc(C)nc(Nc2ccccc2)n1`, the half-maximal activity concentration (AC50) in experiment [1] is 5.77 µM (active); in experiment [12], 1.9 µM (active); in [4] it was 1.78 µM (active); in [9] it was 7.9 µM (active); in experiment [11], 3.97 µM (active). Also, the result in [15], in experiment [7] and in [14] was inactive.

As to `COc1ccc(-c2ccccc2)cc1NNC(=O)OC(C)C`, the half-maximal activity concentration (AC50) was 0.255 µM (active) in experiment [1], 4.09 µM (active) in experiment [12] and 0.127 µM (active) in experiment [9]. The outcome in experiment [4], in experiment [13], in experiment [5], in experiment [6], in experiment [7] and in experiment [14] was inactive. Further, the molecule was called inactive in [10].

`CCSC(=O)N1CCCCCC1`: the molecule was called inactive in experiment [1], in experiment [16], in experiment [2], in [5], in [6] and in experiment [7]. Besides, in experiment [10], the call was inactive. In addition, the AC50 is 0.0865 µM (active) in experiment [4] and 0.378 µM (active) in [8].

On to `CC(C)=CC1C(C(=O)OCc2coc(Cc3ccccc3)c2)C1(C)C` (stereo not drawn), for which the call in experiment [1], in experiment [2], in [4], in [13], in [5] and in experiment [15] was inactive. Besides, the molecule was classed as inactive in [7], in [9] and in [10]. Moreover, the AC50 in experiment [8] is 20 µM (active).
